# Screening data deposited in PubChem BioAssay by National Center for Advancing Translational Sciences (NCATS).
# Hits are enriched below; roughly 9.2% of the tested compounds scored in any of these assays.
# FLuc modulator – inhibits or activates purified firefly luciferase, miR-21 counter-screen; P08659; purified FLuc, Km substrates, luminescence inhibition; AID 588342; Potency, µM (highest dose often 57.5 µM), without a hit: at the highest dose activity change, negative = inhibition, hits mostly inhibitors; 6.9% of 360,000 active;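 note: plate controls were vehicle for no effect and reference inhibitor for full effect; nearly all actives have a fitted effect of over 55% in size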
# Target sequence (P08659 whole entry, looked up): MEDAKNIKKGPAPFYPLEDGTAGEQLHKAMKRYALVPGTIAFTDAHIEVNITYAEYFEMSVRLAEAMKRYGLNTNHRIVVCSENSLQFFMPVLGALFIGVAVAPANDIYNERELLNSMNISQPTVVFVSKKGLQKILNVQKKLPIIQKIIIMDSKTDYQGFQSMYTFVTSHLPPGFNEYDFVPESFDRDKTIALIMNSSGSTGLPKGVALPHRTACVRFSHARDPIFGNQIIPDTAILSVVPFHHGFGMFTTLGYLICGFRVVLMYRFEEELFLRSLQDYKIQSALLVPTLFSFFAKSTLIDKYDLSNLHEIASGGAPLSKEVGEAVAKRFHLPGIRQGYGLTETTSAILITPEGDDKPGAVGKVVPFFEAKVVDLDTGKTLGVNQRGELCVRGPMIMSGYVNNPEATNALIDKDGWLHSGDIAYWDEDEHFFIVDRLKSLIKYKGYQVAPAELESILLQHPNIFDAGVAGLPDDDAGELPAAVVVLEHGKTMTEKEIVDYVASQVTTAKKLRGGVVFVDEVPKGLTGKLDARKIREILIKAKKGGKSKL
#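 Purified P. pyralis luciferase (10nM final) with 10uM D-luciferin and 10uM ATP (Km levels) in 50mM Tris acetate pH 7.5, 10mM Mg acetate, 0.01% Tween-20, 0.05% BSA; qHTS 6-point titration, ~60 µM downward; luminescence read.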
# ELG1 DNA repair – blocks ELG1-dependent DNA repair in HEK293T cells; HEK293T ELG1-luciferase reporter, luminescence, 16 h; DNA damage induced by 5-fluorouridine; Potency, µM (doses to about 46.1 µM), for inactives: at the top dose activity change, negative = inhibition, usual class: inhibitors; 2.3% of 330,000 active; AID 504467; note: % is set by controls: 0 for no effect and ±100 for the full control effect; nearly all actives have a fitted effect of over 55% in size
#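 Cells (2,000 per well) received 5-fluorouridine plus test compound or DMSO and were incubated 16 hr at 37 °C, 5% CO2. Luciferase activity was read by luminescence 30 min after ONE-Glo addition; signal suppression marked inhibition of damage-induced ELG1 function.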
# NPC1 prom act – activates the NPC1 promoter; Potency, µM (highest dose often 9.22 µM), for inactives: at the top dose activation, usual class: activators; AID 485313; Huh7 NPC1 promoter luciferase reporter, 24 h; 2.4% of 320,000 active; note: % of control where 0% means no effect; nearly all actives have a fitted effect of over 60% in size
#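 Luciferase expression driven by the NPC1 promoter was measured in stably transfected Huh7 cells after a 24 h compound incubation, using a luciferase reagent and a luminescence read.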
# Rab9 prom act – activators of Rab9 promoter; Huh7 Rab9 promoter-luciferase reporter, luminescence, 24 h; Potency, µM (doses to about 9.22 µM), without a hit: at the top dose activation, negative = inhibition, most hits filed as activators; 2.8% of 320,000 active; AID 485297; note: % of control where 0% means no effect; nearly all actives have a fitted effect of over 60% in size
#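 Luminescence from Amplite-detected luciferase (10 minutes, ambient) reports Rab9 promoter activation. Before that, stable Rab9-luciferase Huh7 cells (1500/well, reduced-serum OP-MEM I plus 10% FBS) were exposed to compound for 24 hours at 37C.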
# ELG1 genotoxic – induces genotoxicity in HEK293T cells with luciferase-tagged ELG1. HEK293T ELG1-luciferase reporter, luminescence, 16 h. Potency, µM (top dose mostly 46 µM), for inactives: at the top dose activity change, positive = activation, usual class: activators. 1.3% of 330,000 active. AID 504466; note: % of control where 0% means no effect; nearly all actives have a fitted effect of over 60% in size
#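 Step 1: seed 2,000 HEK293T ELG1-luciferase cells per well. Step 2: add compound or DMSO, incubate 16 hr at 37 °C. Step 3: ONE-Glo, 30 min at room temperature, read luminescence.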
# SMN2 splice enh – SMN2 splice variant enhancement. 2.8% of 210,000 active. Potency, µM (titrated, usually from 46.1 µM), for inactives: at the top dose activity change, positive = activation, actives largely listed as activators. HEK293 SMN2-luciferase splicing reporter, luminescence, 30-36 h; note: % of control where 0% means no effect; nearly all actives have a fitted effect of over 55% in size
#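 HEK293 cells carry an SMN2 minigene-luciferase reporter in which exon 7 inclusion puts luciferase in frame. Cells were seeded at 2000 cells/well, attached for 10-12 hours, then exposed to compounds for 30-36 hours at 37C before ONE-Glo luminescence.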
# * marks the source's active call; other numbers are inactive results; ? = inconclusive; . = no result given; [ ] = dose if it differs, or a comment. Calls come from the whole dose curve; as a rule, active = well fitted curve in the direction sought with a large enough effect; inconclusive = small, poorly fitted or top-dose-only effect, or another doubt; inactive = no such curve, though single readings can be large; an effect the other way counts as inactive or inconclusive. Potency is the fitted concentration of half-maximal effect.
SMILES,FLuc modulator,ELG1 DNA repair,NPC1 prom act,Rab9 prom act,ELG1 genotoxic,SMN2 splice enh
COc1ccccc1C(=O)Nc1nc2ccccc2[nH]1,0.019µM*,?,?,-44%,?,.
Cc1ccc(NC(=O)Cc2nc(-c3c[nH]c(C(=O)N4CCCC4)c3)cs2)c(C)c1,-3%,16µM*,2%,-4%,-6%,.
COC(=O)[C@H](Cc1ccccc1)NC(=O)C1(OC(C)=O)CC(OC(C)=O)C(OC(C)=O)C(OC(C)=O)C1 (some centres undefined),0%,2%,2%,-5%,0%,.
c1cncc(-c2cncnc2-n2ccnc2)c1,.,.,.,.,.,-5%
O[C@@H](c1cc(C(F)(F)F)nc2c(Cl)cc(Cl)cc12)C1CCCCN1 (some centres undefined),.,.,.,.,.,-1%[9.22 µM]
FC(F)(F)c1ccccc1-n1c(-c2cnccn2)n[nH]c1=S,17µM*,?,11%,11%,?,.
C[n+]1ccc(/C=C/c2ccccc2O)c2ccccc21,-15%,?,-6%,-6%,-12%,-38%
Cc1c(C(=O)N(Cc2ccc(N(C)C)cc2)CC2CCCO2)oc2ccc(Br)cc12 (centres undefined),2%,.,.,.,.,-7%
CC(C)(C)c1ccc(OC(=O)N2CCOCC2)cc1,15µM*,?,4%,?,?,.
O=C(Nc1ccc(Nc2ccccc2)cc1)c1cccc(F)c1,13µM*,?,?,4.5µM*,?,.
O=C(OCC(=O)N1CCc2ccccc2C1)c1cccnc1Cl,15µM*,?,27%,?,?,3%
S=c1nc2ccccc2c2nc(-c3ccccc3Cl)[nH]n12,?,?,16%,27%,-4%,.
CCN(c1ccc(OCC(=O)OCC(=O)c2c(N)n(C)c(=O)n(C)c2=O)cc1)S(=O)(=O)c1ccccc1,12µM*,?,3%,9%,-1%,1%
Cc1oc2ccc(O)cc2c1C(=O)c1ccc([N+](=O)[O-])cc1,2%,?,0%,-1%,-6%,-17%
Cc1occc1C(=O)N/N=C/C=C/c1ccccc1,?,?,3.5µM*,3.5µM*,?,13µM*
COc1ccc(NC(=S)c2ccncc2)cc1,0%,0%,-2%,-11%,0%,-50%
O=C(Nc1nc2ccc(S(=O)(=O)N3CCCC3)cc2s1)c1ccco1,?,13%,3%,9%,2%,3%
COc1ccc(S(=O)(=O)N(C(C)=O)c2ccc(OC(C)=O)c3ccccc23)cc1[N+](=O)[O-],0%,15µM*,-1%,-3%,-14%,.
CN(Cc1ccccc1)C(=O)c1ccc(NC(=O)c2ccccc2)cc1,-12%,1%,5%,1%,-9%,.
COc1ccc(C)cc1NC(=O)NC1CCCCCCC1,15µM*,4%,-2%,0%,-1%,.
CC(=O)N1CCN(C(=O)c2cc(S(=O)(=O)N3CCCCC3)ccc2Cl)CC1,0%,10%,0%,-8%,1%,.
COc1ccc(-c2cc(C(=O)Oc3ccc(C#N)cc3)no2)cc1,-9%,.,.,.,.,.
O=C(NC12CC3CC(CC(C3)C1)C2)c1ccc(-c2ccc(Cl)cc2)o1,?,?,?,3.2µM*,?,16µM*
O=C(NC1CC1)c1cc2ccccc2o1,?,11%,11%,11%,11%,.
Cc1cc(C(=O)Cn2nc(C(=O)O)c3ccccc3c2=O)c(C)n1CCc1ccc(Cl)cc1,-12%,8.2µM*,-6%,2%,-17%,-20%
SMILES,FLuc modulator,ELG1 DNA repair,NPC1 prom act,Rab9 prom act,ELG1 genotoxic,SMN2 splice enh
COc1ccc(N(CC(=O)Nc2cccnc2)S(=O)(=O)c2ccccc2)cc1OC,-2%,1%,-3%,-3%,0%,.
O=C(c1ccccc1)c1ccc(N2CCCC2)cc1,6.7µM*,?,3.2µM*,2.5µM*,3.7µM*,25µM*
Cc1[nH]c2ccccc2c1C(c1ccccc1)c1ccc(Cl)s1 (centres undefined),5%,.,.,.,.,-23%
Nc1cc(-c2ccc(Br)cc2)nn1Cc1ccccc1,17µM*,?,-10%,-17%,7%,.
COC(=O)c1ccccc1S(=O)(=O)Oc1ccc(-c2ccc(C(=O)O)cc2)cc1,-14%,8%,11%,6%,3%,.
Cc1cccc(Nc2ncccc2C(=O)O)c1C,21µM*,17%,10%,2%,11%,.
C=C(C)Cn1cnc2c(oc3nc4c(cc32)CCCC4)c1=O,21µM*,?,2.5µM*,1.6µM*,?,.
COc1ccccc1N1CCN(c2ncnc3c2cnn3-c2cc(Cl)ccc2C)CC1,1%,.,.,.,.,.
COc1ccc(C(=O)SC2=NCCS2)cc1OC,1%,11%,0%,2%,-1%,.
NS(=O)(=O)c1ccc(NC(=O)COC(=O)COc2ccc3ccccc3c2)cc1,?,11%,2%,-2%,0%,11%
COc1cccc(NC(=O)CN2CCCN(S(=O)(=O)c3ccc(Br)cc3)CC2)c1,-9%,.,.,.,.,-12%
COC(=O)CC1Oc2ccc(Cl)cc2-n2cc(-c3ccc(C)cc3)nc21 (centres undefined),-7%,.,.,.,.,1%
Cc1cc(C)n(-c2nc(NCCC(C)C)c3c4c(sc3n2)COC(C)(C)C4)n1,-11%,18µM*,-3%,-3%,-18%,-36%
O=C(NC(=S)N1CCN(C/C=C/c2ccccc2)CC1)c1ccc(F)cc1,-1%,10µM*,-1%,-4%,-11%,.
